Source: PubChem
An excerpt weighted towards active compounds, which were near 3.5% of everything screened.
MITF inh – inhibitors of human MITF; O75030; AlphaScreen MITF homodimerization, bead proximity signal; inhibition, % at 2.6 µM; 650,000 tested, 0.91% active; AID 1259374; in the data active = inhibition above about 50%
TEAD-YAP block – TEAD-YAP interaction inhibition. HEK-TIYL cells, TEAD-Gal4/YAP UAS-luciferase luminescence. inhibition, % at 9.12 µM. 640,000 tested, 1.4% active. AID 1259422; in the data active = inhibition above about 32%
GPR151 ag – activates the human receptor GPR151 | Q8TDV0 | PathHunter beta-arrestin GPR151 cells, luminescence | activation, % at 11.2 µM | 650,000 tested, 1% active; in the data active = activation above about 4.9%
FBW7 activator – activators of human E3 ligase FBW7 | Q969H0 | AlphaScreen FBW7–phospho-cyclin E peptide binding, activator screen | normalized activity (activation), % at 26.1 µM | 650,000 tested, 0.13% active; in the data active = normalized activity above about 1.9%;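 note: purified mutant Fbw7 with reduced substrate affinity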
Target sequence (Q969H0 whole entry, looked up): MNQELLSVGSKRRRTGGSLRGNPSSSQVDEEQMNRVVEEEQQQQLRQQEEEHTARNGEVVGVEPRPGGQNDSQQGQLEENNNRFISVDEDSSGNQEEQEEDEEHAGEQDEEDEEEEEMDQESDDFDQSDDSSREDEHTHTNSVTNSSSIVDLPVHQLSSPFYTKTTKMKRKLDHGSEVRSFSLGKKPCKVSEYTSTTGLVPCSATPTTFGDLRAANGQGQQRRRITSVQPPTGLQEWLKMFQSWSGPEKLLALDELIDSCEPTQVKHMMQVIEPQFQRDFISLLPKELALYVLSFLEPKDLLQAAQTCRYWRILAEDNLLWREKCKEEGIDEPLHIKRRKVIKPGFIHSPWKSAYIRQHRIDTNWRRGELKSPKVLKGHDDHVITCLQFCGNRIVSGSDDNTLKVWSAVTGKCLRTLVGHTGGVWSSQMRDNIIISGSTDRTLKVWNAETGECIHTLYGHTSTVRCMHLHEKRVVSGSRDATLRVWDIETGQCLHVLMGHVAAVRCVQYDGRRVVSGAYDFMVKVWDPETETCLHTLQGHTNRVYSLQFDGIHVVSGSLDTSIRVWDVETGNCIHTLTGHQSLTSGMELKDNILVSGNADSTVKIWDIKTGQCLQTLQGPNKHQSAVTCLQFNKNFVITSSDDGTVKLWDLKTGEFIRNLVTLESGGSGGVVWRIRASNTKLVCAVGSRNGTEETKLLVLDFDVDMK
Each line names hits and unclear results; the compound was inactive in the other large screens.

O=C(CC1CCCC1)NCC1CCC2(CCN(C(=O)c3ccc(F)cc3)CC2)O1 (stereo unspecified)	FBW7 activator 2.0
CCOC(=O)c1sc2ncn(CC(=O)NCCC3=CCCCC3)c(=O)c2c1C	FBW7 activator 2.2
Cc1cccn2c(=O)c3cc(C(=O)NC4CCCCC4)c(=N)n(CCCn4ccnc4)c3nc12	FBW7 activator 2.1
c1cnc(Nc2nc(NC3CC3)c3ncn(C4CCCCC4)c3n2)cn1	TEAD-YAP block 42
c1cncc(CCNc2nccn3c(-c4ccc(N5CCOCC5)cc4)cnc23)c1	none
CCC(=O)N1c2c(C)cc(C)cc2-c2c(ssc2=S)C1(C)C	none
O=C(NCc1cccnc1)/C(=C/c1ccc(-c2cccc([N+](=O)[O-])c2)o1)S(=O)(=O)c1ccccc1	none
COc1ccc(/C=C2\C=C(c3ccccc3)N(c3ccc(O)cc3)C2=O)cc1	TEAD-YAP block 49
COc1ccc(-c2nc3ncnc(NCCc4ccc(O)cc4)c3[nH]2)cc1	TEAD-YAP block 59
CCC(=O)Nc1ccc(NC(=S)NC(=O)/C=C/c2ccco2)cc1	none
CCOc1ccccc1NC(=O)/C=C/c1ccc(OC)cc1	none
COc1ccc(C(=O)c2oc3ccc(N)cc3c2C)cc1	TEAD-YAP block 52
CCOC(=O)c1c(NC(=O)c2cc3cc([N+](=O)[O-])ccc3oc2=O)sc2c1CCCC2	none
NC(=O)c1sc2nc(-c3ccc4c(c3)OCCO4)cc(C(F)(F)F)c2c1N	none
O=C(Nc1ccc(O)cc1)c1ccccc1Br	TEAD-YAP block 75.7
COc1ccc(/C=C2\Oc3cc(OC(=O)c4cccnc4)ccc3C2=O)cc1	TEAD-YAP block 41
CC(C)(C)c1ccccc1NC(=O)CCl	none
CS(=O)(=O)N(CC(=O)NC1CC1)c1cccc(C(F)(F)F)c1	none
C=CCNC(=O)c1ccc(S(=O)(=O)c2ccc(F)cc2)c([N+](=O)[O-])c1	TEAD-YAP block 34
COCCNC(=O)[C@@H]1C[C@H](NCc2ccc(C(C)C)cc2)CN1Cc1ccccc1Cl	none
Cc1ccc(N2C(N)=C(C#N)C(c3ccc(Br)cc3)C3=C2CC(C)(C)CC3=O)cc1 (stereo unspecified)	none
COc1cccc2ccc(CN3CCc4nnc(C5CCCO5)n4CC3)nc12 (stereo unspecified)	none
O=C(Nc1ccc(Oc2cccnc2)cc1)C1CCN(Cc2cc3ccccc3o2)CC1	TEAD-YAP block 44
CC(=O)Nc1ccc2nc(SCC(=O)N3CCN(c4ccccc4)CC3)sc2c1	none
NC(=O)c1cccc(Nc2nccc(-c3cccc(Nc4ccccc4)c3)n2)c1	none
CCOc1c(C)cnc2c1c(=O)n(CC(=O)NCc1ccccc1Cl)c(=O)n2C	none
CCOC(=O)CS(=O)(=O)c1ccc(C(=O)N2CCN(c3cccc(C)c3)C(C)C2)cc1[N+](=O)[O-] (stereo unspecified)	TEAD-YAP block 52
Cc1ccccc1CN1CCN(C(=O)c2ccccc2)CC1	none
Cc1ccc(Nc2c3c(c(C#N)c4nc5ccccc5n24)CCC3)cc1C	FBW7 activator 2.2
Cc1nc(Sc2c(-c3ccccc3Cl)c3cc(Cl)ccc3[nH]c2=O)[nH]c(=O)c1Cc1ccccc1	none
NC(=O)c1ccc(Nc2cc(-c3ccccc3)ccn2)cc1	none
Cc1ccc2c(C)nc(Nc3nc(C)c(C)c(=O)[nH]3)nc2c1	TEAD-YAP block 44
CC1=C/C(=N\S(=O)(=O)c2ccc(C)cc2)C=CC1=O	MITF inh 70.5
O=C1CC(c2ccccc2)CC2=C1C(c1cccs1)N(C(=O)Cc1ccccc1)c1ccccc1N2 (stereo unspecified)	none
CCOc1cc(/C=N/NC(=O)Cn2c(-c3nonc3N)nc3ccccc32)ccc1O	TEAD-YAP block 46
CCOc1cc(/C=N/NC(=O)c2cc(O)c(O)c(O)c2)ccc1O	MITF inh 82
CN1CCc2cc(C(CNC(=O)Nc3cccc(Cl)c3)N(C)C)ccc21 (stereo unspecified)	TEAD-YAP block 48.9
COc1ccc(NC(=O)NCc2ccc(Cl)cc2Cl)c(OC)c1	none
CC(=O)NC1=C(N(C)C)C(=O)c2ccccc2C1=O	none
CCOc1ccc(NC(=O)c2cc3cc(Br)cc(OC)c3oc2=O)cc1	none
CCN(CC)S(=O)(=O)c1cc(C(=O)Nc2ccc(Br)cc2)ccc1OC	TEAD-YAP block 46.6
COc1cc(/C=N/c2sc3c(c2C#N)CCC3)ccc1OCC(=O)O	none
CC1CCN(c2cc(NCCC(=O)O)c3c4c(onc24)-c2ccccc2C3=O)CC1	MITF inh 55
NNC(=O)/C(=C/c1cccs1)NC(=O)c1ccccc1Cl	TEAD-YAP block 42.4
COc1cccc(/C=N/NC(=O)c2ccc(-c3ccccc3)cc2)c1O	TEAD-YAP block 83
CCOc1ccc(CSC2=NCCN2)cc1[N+](=O)[O-]	none
O=C(c1ccc(Cn2nnc3ccccc3c2=O)cc1)N1CCc2ccccc2C1	none
O=C1CCCN1CCCNc1nc(Nc2ccc3ncccc3c2)nc2c1ncn2-c1ccsc1	TEAD-YAP block 52.2
CCOc1ccc(C(Nc2cc(C)ccn2)c2ccc3cccnc3c2O)cc1C (stereo unspecified)	TEAD-YAP block 86
COc1cc(C(=O)/C=C/c2cccc(F)c2)ccc1O	TEAD-YAP block 56
CCN1/C(=C/c2ccc3ccccc3[n+]2CC)Sc2ccc(C)cc21	TEAD-YAP block 79
COc1ccc(/C=C2\SC(=O)N(CCCC(=O)Nc3ccc(C(=O)O)cc3)C2=O)cc1	TEAD-YAP block 88
O=C(CSc1ccc(F)cc1)Nc1nc2ccc([N+](=O)[O-])cc2s1	none
O=C1CCCC2=C1C(c1ccncc1)Nc1ccc(C(=O)c3ccccc3)cc1N2 (stereo unspecified)	none
OC[C@@H]1CCCN1c1ccnc2c(-c3ccccc3F)cnn12	TEAD-YAP block 90
CC(C)Nc1c2ccccc2nc2ccccc12	TEAD-YAP block 73
O=C(Nc1nccs1)c1ccc(=O)oc1	none
COc1ccc(CN2CCN(C(=O)c3ccccc3)CC2)cc1Br	none
CCOc1cc(C2NC(=S)N(C)C(C)=C2C(=O)OC)ccc1OCc1ccccc1 (stereo unspecified)	none
COc1cc(OC)cc(C(=O)NCc2ccc(C(C)(C)C)cc2)c1	TEAD-YAP block 43
N#Cc1sc(NC(=O)c2cccc(Br)c2)nc1Cl	TEAD-YAP block 64.2
O=C1CCCN1c1ccc([N+](=O)[O-])cc1[N+](=O)[O-]	none
Cc1ccc(C2N=C(c3ccc(Br)cc3)CC(c3cc(Br)ccc3O)N2)c(C)c1 (stereo unspecified)	none
c1cnc2ccc(Nc3nc(Nc4ccc(N5CCOCC5)cc4)c4[nH]cnc4n3)cc2c1	TEAD-YAP block 80
O=C(c1ccco1)N1CCN(C(=O)N2c3ccccc3Sc3ccccc32)CC1	TEAD-YAP block 51.0
Cc1ccc(N2C(=O)/C(=C/c3ccc(Cl)cc3)C=C2c2ccccc2)c(C)c1	none
CCOc1ccc(NC(=O)COc2c(C)ccc(C)c2C)cc1	TEAD-YAP block 41
CCOc1ccccc1C(=O)Nc1cc(C)nn1-c1nc2ccccc2[nH]1	TEAD-YAP block 53.9
O=C(N/N=C/c1cccc([N+](=O)[O-])c1O)c1cccs1	MITF inh 72.8
O=C(Nc1c2c(nn1-c1ccc(Cl)cc1)CSC2)c1cc([N+](=O)[O-])ccc1Cl	none
COc1ccc(-n2cc(-c3ccc(Cl)cc3)[n+]3c2SCCC3)cc1	none
COc1cccc(/C=N/NC(=O)c2ccc(NC(=O)c3ccc(F)cc3)cc2)c1O	TEAD-YAP block 97
NC(=O)c1c(NC(=O)c2cc3ccccc3o2)sc2c1CCCC2	TEAD-YAP block 46
